Measurements taken from the supplement of paper PMC11732987, “Enantioselective OTUD7B fragment discovery through chemoproteomics screening and high-throughput optimisation” (Communications Chemistry, 2025).

How the values were obtained:
Assay in all cases: log2 ratio of Biotin-Ahx-Ub-VS probe labelling (fragment/DMSO); higher = less target engagement (more negative = stronger competition), active = hit call of the paper (q ≤ 0.05, log2 ratio ≤ -1)
Details in all cases: compound concentration: 200 uM; treatment time: 3 h
[1] = molecular target: USP9X (UniProt Q93008)
Summary of the method: (§1)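 HEK293T lysate (495 µg per sample, in Tris/CHAPS/IGEPAL buffer with protease inhibitors) was treated in triplicate with fragment at 200 µM or with DMSO for 3 h. It was then treated with Biotin-Ahx-Ub-VS (0.5 µM final) for 1 h. Labelled DUBs were NeutrAvidin-enriched, digested with LysC and trypsin, and run by diaPASEF LC-MS/MS. Spectronaut label-free quantities were global-median-normalised. Values are average log2 ratios fragment/DMSO by unpaired t-test, using proteins with ≥2 unique peptides.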

[2] = molecular target: UniProt O00487
Summary of the method: as §1

[3] = molecular target: UniProt O00507
Summary of the method: as §1

[4] = molecular target: UniProt P51784
Summary of the method: as §1

[5] = molecular target: T1, UniProt Q5T2D3
T1 sequence (whole entry): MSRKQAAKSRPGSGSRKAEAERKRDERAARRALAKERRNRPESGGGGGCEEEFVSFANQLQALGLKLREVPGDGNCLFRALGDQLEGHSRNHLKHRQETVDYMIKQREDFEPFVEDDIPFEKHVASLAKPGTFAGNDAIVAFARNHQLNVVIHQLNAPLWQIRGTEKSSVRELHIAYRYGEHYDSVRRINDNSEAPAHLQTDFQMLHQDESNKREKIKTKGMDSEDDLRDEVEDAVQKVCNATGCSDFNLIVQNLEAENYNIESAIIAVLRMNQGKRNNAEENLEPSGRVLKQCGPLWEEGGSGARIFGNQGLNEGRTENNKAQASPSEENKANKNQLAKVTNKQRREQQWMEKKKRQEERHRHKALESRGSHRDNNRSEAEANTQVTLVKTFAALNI
Summary of the method: as §1

[6] = molecular target: T2, UniProt Q8TE49
T2 sequence (whole entry): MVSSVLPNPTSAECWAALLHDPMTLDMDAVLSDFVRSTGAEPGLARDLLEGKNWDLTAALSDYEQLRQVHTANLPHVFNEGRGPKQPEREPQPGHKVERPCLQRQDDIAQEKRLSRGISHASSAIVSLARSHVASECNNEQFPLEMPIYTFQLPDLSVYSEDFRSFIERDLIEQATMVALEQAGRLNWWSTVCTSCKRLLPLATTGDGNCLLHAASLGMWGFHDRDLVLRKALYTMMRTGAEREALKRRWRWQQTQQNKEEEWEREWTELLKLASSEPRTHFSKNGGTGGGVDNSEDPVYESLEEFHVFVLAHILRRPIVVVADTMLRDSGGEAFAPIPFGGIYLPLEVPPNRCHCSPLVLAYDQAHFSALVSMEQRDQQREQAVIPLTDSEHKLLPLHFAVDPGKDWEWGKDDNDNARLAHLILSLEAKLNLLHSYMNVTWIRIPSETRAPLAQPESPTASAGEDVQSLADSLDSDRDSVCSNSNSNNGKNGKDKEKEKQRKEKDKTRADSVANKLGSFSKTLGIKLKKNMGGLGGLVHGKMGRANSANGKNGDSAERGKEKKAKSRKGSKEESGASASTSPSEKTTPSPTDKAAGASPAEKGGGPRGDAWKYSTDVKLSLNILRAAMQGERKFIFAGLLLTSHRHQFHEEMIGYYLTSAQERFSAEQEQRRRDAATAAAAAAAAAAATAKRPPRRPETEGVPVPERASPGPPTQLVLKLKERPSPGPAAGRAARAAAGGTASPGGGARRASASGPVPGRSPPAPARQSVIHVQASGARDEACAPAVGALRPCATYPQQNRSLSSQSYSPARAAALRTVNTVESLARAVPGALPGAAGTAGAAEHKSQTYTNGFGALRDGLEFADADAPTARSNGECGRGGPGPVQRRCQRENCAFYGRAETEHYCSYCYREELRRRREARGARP
Summary of the method: as §1

[7] = molecular target: T3, UniProt Q9P2H5
T3 sequence (whole entry): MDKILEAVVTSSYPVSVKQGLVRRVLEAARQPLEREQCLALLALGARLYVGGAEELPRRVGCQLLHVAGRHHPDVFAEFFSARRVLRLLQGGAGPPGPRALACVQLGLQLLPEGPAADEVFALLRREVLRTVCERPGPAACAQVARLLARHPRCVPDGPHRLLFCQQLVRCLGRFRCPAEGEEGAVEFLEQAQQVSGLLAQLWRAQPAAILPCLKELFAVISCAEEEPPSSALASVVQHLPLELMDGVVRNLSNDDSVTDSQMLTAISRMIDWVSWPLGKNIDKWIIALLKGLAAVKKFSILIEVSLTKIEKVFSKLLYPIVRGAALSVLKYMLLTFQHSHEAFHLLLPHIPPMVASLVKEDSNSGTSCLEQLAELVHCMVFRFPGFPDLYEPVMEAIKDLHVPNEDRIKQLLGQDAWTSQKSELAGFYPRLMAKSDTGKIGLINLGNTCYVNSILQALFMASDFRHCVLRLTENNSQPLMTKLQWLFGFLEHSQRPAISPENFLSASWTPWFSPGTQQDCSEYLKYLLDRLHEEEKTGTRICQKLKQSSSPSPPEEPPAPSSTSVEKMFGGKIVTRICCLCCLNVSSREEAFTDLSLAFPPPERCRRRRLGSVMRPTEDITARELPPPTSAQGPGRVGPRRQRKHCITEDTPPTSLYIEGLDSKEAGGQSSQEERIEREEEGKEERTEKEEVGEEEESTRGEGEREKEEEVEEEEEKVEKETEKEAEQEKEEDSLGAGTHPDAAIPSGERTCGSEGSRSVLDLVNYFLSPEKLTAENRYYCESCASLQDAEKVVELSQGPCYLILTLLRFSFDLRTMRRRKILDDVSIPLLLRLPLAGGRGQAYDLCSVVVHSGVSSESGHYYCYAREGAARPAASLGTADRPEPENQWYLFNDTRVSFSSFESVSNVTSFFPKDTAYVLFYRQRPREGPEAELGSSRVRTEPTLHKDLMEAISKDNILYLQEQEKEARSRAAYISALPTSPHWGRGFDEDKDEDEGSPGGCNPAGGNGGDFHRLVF
Summary of the method: as §1

[8] = molecular target: T4, UniProt Q9UGI0
T4 sequence (whole entry): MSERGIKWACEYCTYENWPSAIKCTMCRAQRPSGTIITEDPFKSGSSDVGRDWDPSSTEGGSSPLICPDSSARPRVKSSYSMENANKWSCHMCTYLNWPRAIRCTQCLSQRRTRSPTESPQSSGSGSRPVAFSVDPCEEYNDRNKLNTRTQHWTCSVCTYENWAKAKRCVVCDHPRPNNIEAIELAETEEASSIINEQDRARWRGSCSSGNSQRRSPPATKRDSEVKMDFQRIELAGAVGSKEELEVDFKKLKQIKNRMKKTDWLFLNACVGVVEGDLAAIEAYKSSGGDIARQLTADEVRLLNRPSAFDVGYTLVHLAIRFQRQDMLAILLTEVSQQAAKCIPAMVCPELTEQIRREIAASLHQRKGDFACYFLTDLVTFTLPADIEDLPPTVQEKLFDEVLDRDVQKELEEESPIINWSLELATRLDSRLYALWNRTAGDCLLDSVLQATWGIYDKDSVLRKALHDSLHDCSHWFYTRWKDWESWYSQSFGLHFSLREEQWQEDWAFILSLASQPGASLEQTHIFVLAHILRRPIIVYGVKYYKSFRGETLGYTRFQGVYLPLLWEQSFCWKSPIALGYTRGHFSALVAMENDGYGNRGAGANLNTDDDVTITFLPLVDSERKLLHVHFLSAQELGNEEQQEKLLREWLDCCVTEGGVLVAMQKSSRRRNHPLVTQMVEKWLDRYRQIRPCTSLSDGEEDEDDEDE
Summary of the method: as §1

[9] = molecular target: T5, YOD1 (UniProt Q5VVQ6)
T5 sequence (whole entry): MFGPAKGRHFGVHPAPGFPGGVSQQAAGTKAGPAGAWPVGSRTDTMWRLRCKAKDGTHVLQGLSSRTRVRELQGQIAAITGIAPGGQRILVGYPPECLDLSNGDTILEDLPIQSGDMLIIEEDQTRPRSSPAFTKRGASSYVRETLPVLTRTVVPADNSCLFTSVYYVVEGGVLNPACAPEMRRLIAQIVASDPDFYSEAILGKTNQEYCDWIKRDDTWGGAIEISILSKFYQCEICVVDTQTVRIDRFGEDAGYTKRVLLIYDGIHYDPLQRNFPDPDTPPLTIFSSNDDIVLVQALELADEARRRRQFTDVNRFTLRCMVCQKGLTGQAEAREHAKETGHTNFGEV
Summary of the method: as §1

Measured: log2 ratio of Biotin-Ahx-Ub-VS probe labelling

UniProt O00507, sequence (O00507 whole entry): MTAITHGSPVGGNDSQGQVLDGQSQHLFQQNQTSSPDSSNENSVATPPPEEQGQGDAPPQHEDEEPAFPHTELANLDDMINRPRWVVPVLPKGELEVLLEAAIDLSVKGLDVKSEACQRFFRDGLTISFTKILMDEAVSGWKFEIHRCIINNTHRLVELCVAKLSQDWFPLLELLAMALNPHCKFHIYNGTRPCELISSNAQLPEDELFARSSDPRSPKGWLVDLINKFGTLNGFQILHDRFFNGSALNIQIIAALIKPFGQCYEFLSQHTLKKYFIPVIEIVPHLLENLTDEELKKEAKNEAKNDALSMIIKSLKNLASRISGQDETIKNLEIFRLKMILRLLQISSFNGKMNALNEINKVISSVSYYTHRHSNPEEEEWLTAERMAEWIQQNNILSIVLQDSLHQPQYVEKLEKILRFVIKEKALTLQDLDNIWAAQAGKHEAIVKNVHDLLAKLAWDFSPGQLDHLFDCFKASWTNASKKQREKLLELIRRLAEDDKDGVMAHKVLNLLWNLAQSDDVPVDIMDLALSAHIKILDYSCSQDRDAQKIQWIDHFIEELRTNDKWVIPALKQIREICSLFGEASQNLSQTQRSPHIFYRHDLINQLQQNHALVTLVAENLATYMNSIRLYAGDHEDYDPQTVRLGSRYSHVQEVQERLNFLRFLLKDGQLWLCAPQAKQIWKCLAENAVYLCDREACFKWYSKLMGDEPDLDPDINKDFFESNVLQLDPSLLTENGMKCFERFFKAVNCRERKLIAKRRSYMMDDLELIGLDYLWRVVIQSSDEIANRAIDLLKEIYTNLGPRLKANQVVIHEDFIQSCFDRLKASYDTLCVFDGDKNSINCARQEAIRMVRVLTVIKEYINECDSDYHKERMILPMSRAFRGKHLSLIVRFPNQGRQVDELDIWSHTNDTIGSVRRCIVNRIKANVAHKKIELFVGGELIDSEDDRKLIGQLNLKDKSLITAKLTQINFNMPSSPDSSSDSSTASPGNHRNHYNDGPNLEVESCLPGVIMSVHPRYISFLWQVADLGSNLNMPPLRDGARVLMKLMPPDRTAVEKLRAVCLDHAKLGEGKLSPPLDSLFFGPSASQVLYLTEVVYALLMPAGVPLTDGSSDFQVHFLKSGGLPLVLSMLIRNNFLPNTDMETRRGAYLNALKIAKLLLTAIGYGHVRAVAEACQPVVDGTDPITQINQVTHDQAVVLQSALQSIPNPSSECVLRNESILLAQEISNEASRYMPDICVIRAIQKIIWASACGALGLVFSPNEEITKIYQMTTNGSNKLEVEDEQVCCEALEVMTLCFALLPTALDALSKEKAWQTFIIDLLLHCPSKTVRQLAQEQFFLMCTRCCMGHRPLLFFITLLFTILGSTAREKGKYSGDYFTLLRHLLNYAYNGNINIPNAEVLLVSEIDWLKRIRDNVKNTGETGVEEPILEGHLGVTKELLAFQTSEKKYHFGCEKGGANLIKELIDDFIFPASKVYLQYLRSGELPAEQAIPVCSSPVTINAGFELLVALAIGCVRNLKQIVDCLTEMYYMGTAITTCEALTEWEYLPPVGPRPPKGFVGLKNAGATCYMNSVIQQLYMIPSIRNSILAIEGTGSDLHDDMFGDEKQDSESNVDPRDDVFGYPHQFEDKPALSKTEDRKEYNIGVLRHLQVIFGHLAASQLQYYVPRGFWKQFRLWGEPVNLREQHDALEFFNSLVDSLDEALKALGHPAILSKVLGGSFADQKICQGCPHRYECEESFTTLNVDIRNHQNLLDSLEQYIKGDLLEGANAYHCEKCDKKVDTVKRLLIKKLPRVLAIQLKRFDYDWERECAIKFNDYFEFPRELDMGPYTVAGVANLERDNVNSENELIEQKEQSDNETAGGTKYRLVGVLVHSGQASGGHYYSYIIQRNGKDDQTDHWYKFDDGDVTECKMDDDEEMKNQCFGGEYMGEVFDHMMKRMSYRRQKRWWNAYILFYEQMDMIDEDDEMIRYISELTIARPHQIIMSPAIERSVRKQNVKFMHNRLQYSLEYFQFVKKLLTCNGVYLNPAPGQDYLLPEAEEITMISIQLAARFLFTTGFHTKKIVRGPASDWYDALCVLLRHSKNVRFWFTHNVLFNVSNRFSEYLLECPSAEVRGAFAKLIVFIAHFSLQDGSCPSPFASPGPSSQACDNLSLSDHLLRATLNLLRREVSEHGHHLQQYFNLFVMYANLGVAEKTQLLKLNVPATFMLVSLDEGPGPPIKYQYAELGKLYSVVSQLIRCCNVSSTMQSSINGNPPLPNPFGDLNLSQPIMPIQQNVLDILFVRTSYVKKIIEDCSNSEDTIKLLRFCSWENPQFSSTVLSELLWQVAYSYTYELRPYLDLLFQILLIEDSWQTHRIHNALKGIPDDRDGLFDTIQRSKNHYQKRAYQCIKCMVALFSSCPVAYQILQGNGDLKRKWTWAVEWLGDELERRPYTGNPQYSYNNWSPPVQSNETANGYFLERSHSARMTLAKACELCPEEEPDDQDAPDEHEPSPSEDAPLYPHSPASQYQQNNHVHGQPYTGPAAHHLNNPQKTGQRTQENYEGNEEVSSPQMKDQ
UniProt P51784, sequence (P51784 whole entry): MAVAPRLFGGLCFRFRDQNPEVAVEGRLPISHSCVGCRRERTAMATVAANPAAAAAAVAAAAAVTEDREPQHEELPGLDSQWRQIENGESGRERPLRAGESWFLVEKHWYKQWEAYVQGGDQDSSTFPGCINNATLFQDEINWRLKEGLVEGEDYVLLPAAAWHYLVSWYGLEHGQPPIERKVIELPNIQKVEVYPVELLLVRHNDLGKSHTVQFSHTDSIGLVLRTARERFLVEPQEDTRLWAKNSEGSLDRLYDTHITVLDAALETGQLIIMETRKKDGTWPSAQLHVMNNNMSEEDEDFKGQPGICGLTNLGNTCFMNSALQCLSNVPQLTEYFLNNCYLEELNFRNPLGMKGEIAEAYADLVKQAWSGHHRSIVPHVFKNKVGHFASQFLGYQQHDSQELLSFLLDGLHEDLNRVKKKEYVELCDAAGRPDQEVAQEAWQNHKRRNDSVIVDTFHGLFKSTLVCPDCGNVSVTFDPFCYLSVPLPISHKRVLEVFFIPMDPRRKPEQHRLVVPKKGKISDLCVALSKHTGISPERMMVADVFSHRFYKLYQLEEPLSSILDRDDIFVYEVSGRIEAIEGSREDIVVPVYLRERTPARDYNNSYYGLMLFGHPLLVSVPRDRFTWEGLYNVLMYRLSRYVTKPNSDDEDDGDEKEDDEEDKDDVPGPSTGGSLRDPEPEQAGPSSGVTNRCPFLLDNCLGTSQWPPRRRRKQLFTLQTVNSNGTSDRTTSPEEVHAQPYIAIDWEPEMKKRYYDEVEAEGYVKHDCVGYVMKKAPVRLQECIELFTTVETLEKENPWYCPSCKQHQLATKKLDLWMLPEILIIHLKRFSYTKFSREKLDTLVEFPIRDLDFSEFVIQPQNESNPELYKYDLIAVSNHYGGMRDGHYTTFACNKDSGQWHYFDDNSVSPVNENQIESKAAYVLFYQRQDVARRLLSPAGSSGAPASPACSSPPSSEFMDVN
UniProt O00487, sequence (O00487 whole entry): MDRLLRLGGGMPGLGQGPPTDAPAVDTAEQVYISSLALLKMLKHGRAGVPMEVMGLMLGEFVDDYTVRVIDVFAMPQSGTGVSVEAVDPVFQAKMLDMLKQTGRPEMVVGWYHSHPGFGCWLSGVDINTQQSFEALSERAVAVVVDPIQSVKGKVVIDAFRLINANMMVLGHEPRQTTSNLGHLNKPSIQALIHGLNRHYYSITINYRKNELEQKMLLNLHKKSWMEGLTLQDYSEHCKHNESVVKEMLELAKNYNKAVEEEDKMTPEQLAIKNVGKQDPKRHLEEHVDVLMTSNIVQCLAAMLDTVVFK

O=C(CCl)NCCC1COCCO1 (centres undefined)
inactive: [1] -0.131 | [2] -0.1 | [3] -0.31 | [4] 0.182 | [5] -0.163 | [6] -0.547 | [7] -0.0395 | [8] -0.194 | [9] -0.308
